Source: PubChem
Shown are actives, neighbours in structure and some others; about 6.8% of the full set was active somewhere.
C diff growth = blocks growth of Clostridium difficile; Clostridium difficile clinical isolate growth, OD600, 24 h; hits give low values; growth activity, negative = inhibition, % at 16 µg/mL (by protocol); 86,000 tested, 0.25% active; AID 1259249;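 active = mean growth activity at or below -80% and every replicate also at or below -80%; inconclusive = mean at or below -80% but some replicate above -80%; inactive = mean growth activity above -80%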
Pf Dd2 inh = blocks growth of Plasmodium falciparum Dd2 parasites; P. falciparum Dd2 growth, SYBR Green, 72 h; hits give low values; 94,000 tested, 2.3% active; activity change, % at 10 µM; in the data active = activity change below about -80%; inconclusive = no clear call, values can overlap the other calls
T cruzi growth-1 = inhibitors of T. cruzi proliferation; T. cruzi beta-gal in NIH3T3, GalScreen luminescence, 90 h; inhibition, % at 8.34 µM; 77,000 tested, 5.9% active; AID 624255;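 active = mean inhibition above about 93%, with at least 55% of replicates each passing it, limit read from the data, passing the limit was not always enough; inconclusive = only one of those two conditions holds; inactive = neither condition holds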
T cruzi growth-2 = inhibitors of T. cruzi proliferation; shares compounds with T cruzi growth-1; T. cruzi beta-gal in NIH3T3, GalScreen luminescence, 90 h; inhibition, % at 8.35 µM; 5,600 tested, 72% active;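 active = mean replicate inhibition above about 95% and at least 55% of replicates individually reaching it, limit read from the data; inconclusive = only one of the two criteria is met; inactive = neither criterion is met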
T cruzi growth-3 = Trypanosoma cruzi proliferation inhibition; shares compounds with T cruzi growth-1; T. cruzi beta-gal in NIH3T3, GalScreen luminescence, 90 h; inhibition, % at 2.09 µM; 5,600 tested, 21% active; AID 651740;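 active = mean inhibition above about 95%, with at least 55% of replicates also reaching it, limit read from the data; inconclusive = meets just one of the two conditions; inactive = meets neither condition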
3T3 cytotox = cytotoxicity in mouse NIH/3T3 fibroblasts; shares compounds with T cruzi growth-1; NIH/3T3 viability, CellTiter-Glo ATP luminescence, 90 h; AID 651742; 5,600 tested, 14% active; cytotoxicity (signal decrease), % at 8.35 µM;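 active = mean signal decrease across replicates above about 35% based on untreated-well scatter, with enough replicates individually passing, limit read from the data; inconclusive = no rule stated though some were filed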
3T3 cytotox 2 = kills mouse NIH/3T3 fibroblasts | shares compounds with T cruzi growth-1 | NIH/3T3 viability, CellTiter-Glo ATP luminescence, 90 h | inhibition, % at 24.9 µM | 5,600 tested, 56% active | AID 651744;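 active = mean loss of cell viability signal at or above a set limit, and enough replicates individually reaching it; inconclusive = meets only the mean limit or only the replicate share; inactive = meets neither condition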
Large screens that a line does not name were inactive (follow-up assays come after a bar, where shown).

C[C@H]1CCCCO[C@@H](CN(C)C(=O)NC2CCCCC2)[C@@H](C)CN([C@@H](C)CO)C(=O)c2cc(NC(=O)Nc3ccc(F)cc3)ccc2O1	T cruzi growth-1 109 | T cruzi growth-2 115 | T cruzi growth-3 inactive | 3T3 cytotox inactive | 3T3 cytotox 2 inactive
C[C@@H]1CCCCO[C@@H](CN(C)C(=O)Nc2cccc3ccccc23)[C@H](C)CN([C@@H](C)CO)C(=O)c2cc(NS(C)(=O)=O)ccc2O1	T cruzi growth-1 116 | T cruzi growth-2 inactive | T cruzi growth-3 inactive | 3T3 cytotox inactive | 3T3 cytotox 2 inactive
CCC(=O)N(C)C[C@H]1Oc2cc(-c3cccc(OC)c3)ccc2S(=O)(=O)N([C@@H](C)CO)C[C@@H]1C	none
OC[C@@H]1[C@@H](c2ccc(Br)cc2)[C@H]2CN(Cc3cncnc3)CCCCN12	none
Cc1ccccc1S(=O)(=O)N1CCCCN2[C@H](C1)[C@@H](c1ccc(-c3cncnc3)cc1)[C@@H]2CO	none
C[C@H](CO)N1C[C@H](C)[C@H](CN(C)Cc2cccc(C(F)(F)F)c2)Oc2ncc(/C=C/c3ccccc3)cc2C1=O	T cruzi growth-1 116 | T cruzi growth-2 105 | T cruzi growth-3 112 | 3T3 cytotox inactive | 3T3 cytotox 2 80
C[C@@H]1CN([C@H](C)CO)C(=O)c2cccc(NC(=O)C3CCCCC3)c2O[C@H]1CN(C)C(=O)Nc1ccc2c(c1)OCO2	none
C[C@@H]1CCCCO[C@H](CN(C)C(=O)Nc2ccc3c(c2)OCO3)[C@H](C)CN([C@@H](C)CO)C(=O)c2cc(NC(=O)CCCN(C)C)ccc2O1	none
C[C@@H]1CN([C@H](C)CO)C(=O)c2cc(NC(=O)Nc3ccc(F)cc3)ccc2O[C@@H](C)CCCCO[C@@H]1CN(C)Cc1ccc2c(c1)OCO2	Pf Dd2 inh inconclusive
O=C(Nc1cccc(F)c1)N1CCCCN2[C@H](C1)[C@@H](c1ccc(C#Cc3cccnc3)cc1)[C@@H]2CO	none
C[C@H]1CN([C@@H](C)CO)C(=O)c2cc(NC(=O)CCN3CCOCC3)ccc2O[C@H]1CN(C)S(=O)(=O)c1ccc(F)cc1	none
COCC(=O)N1[C@H](C#N)[C@@H](c2ccc(C3=CCCCC3)cc2)[C@@H]1CO	none
C[C@H]1CCCCO[C@H](CN(C)C(=O)Nc2ccc(F)cc2)[C@@H](C)CN([C@@H](C)CO)C(=O)c2cc(NC(=O)c3ccccc3)ccc2O1	T cruzi growth-1 99 | T cruzi growth-2 inactive | T cruzi growth-3 inactive | 3T3 cytotox inactive | 3T3 cytotox 2 inconclusive
Cc1ccc(-c2ccc3c(c2)O[C@@H](CN(C)C(=O)C2CCC2)[C@H](C)CN([C@H](C)CO)S3(=O)=O)cc1	none
O=C(Cc1ccccc1)N1CC[C@H]2[C@H](CO)Nc3ccc(-c4cccc(F)c4)cc3[C@H]21	none
C[C@H]1CN([C@@H](C)CO)C(=O)Cc2cc(NS(=O)(=O)c3ccc(F)cc3)ccc2O[C@H]1CN(C)Cc1ccccc1	T cruzi growth-1 100 | T cruzi growth-2 99 | T cruzi growth-3 inactive | 3T3 cytotox inactive | 3T3 cytotox 2 inactive
CC(C)C#Cc1ccc([C@H]2[C@@H](C#N)N(C(=O)C3CCC3)[C@H]2CO)cc1	T cruzi growth-1 98 | T cruzi growth-2 100 | T cruzi growth-3 inactive | 3T3 cytotox inactive | 3T3 cytotox 2 37
C[C@H]1CN([C@@H](C)CO)C(=O)c2cc(C#Cc3ccccn3)cnc2O[C@H]1CN(C)Cc1cncnc1	none
Cc1noc(C)c1NC(=O)N[C@H]1CC[C@@H](CC(=O)NCCCN(C)C)O[C@@H]1CO	T cruzi growth-1 inconclusive (no result: C diff growth) | T cruzi growth-2 inactive | T cruzi growth-3 inactive | 3T3 cytotox inactive | 3T3 cytotox 2 inactive
CO[C@@H]1CN(C)C(=O)c2ccc(NC(=O)c3ccno3)cc2OC[C@H](C)NC[C@H]1C	none (no result: T cruzi growth-1)
N#C[C@H]1[C@@H](c2ccccc2-c2ccccc2)[C@@H](CO)N1C(=O)Cc1cccnc1	none (no result: C diff growth, T cruzi growth-1)
C[C@H](CO)N1C[C@H](C)[C@H](CN(C)Cc2ccccc2)Oc2ccc(NS(=O)(=O)c3ccc(F)cc3)cc2CC1=O	none
O=C(C[C@@H]1CC[C@H]2[C@@H](COC[C@H](O)CN2Cc2cccc(C(F)(F)F)c2)O1)NCc1ccc(Cl)cc1	T cruzi growth-1 125.2 | T cruzi growth-2 110.3 | T cruzi growth-3 inactive | 3T3 cytotox inactive | 3T3 cytotox 2 27.9
CC(C)NC(=O)N1C[C@@H]2[C@H](c3ccccc31)[C@@H](CO)N2C(=O)Nc1ccccc1	none
C[C@@H]1CN([C@@H](C)CO)S(=O)(=O)c2ccc(C#Cc3ccncc3)cc2O[C@@H]1CN(C)C(=O)Nc1ccc2c(c1)OCO2	none
CNC[C@@H]1OCCCC[C@@H](C)Oc2ccc(NS(C)(=O)=O)cc2C(=O)N([C@H](C)CO)C[C@H]1C	none
C[C@@H]1CN([C@H](C)CO)S(=O)(=O)c2ccc(C#CCN(C)C)cc2O[C@H]1CN(C)Cc1ccccn1	T cruzi growth-1 inconclusive | T cruzi growth-2 97.4 | T cruzi growth-3 inactive | 3T3 cytotox inactive | 3T3 cytotox 2 25.6
COc1ccc(NC(=O)N(C)C[C@@H]2Oc3ncc(-c4cccc(C(F)(F)F)c4)cc3C(=O)N([C@H](C)CO)C[C@@H]2C)cc1	T cruzi growth-1 103 | T cruzi growth-2 98 | T cruzi growth-3 inactive | 3T3 cytotox inactive | 3T3 cytotox 2 46
C[C@@H]1CCCCO[C@@H](CN(C)Cc2ccc(Cl)c(Cl)c2)[C@@H](C)CN([C@H](C)CO)C(=O)c2cc(NC(=O)C3CCCCC3)ccc2O1	T cruzi growth-1 106.6 | T cruzi growth-2 106.9 | T cruzi growth-3 inconclusive | 3T3 cytotox inactive | 3T3 cytotox 2 inactive
COCC(=O)N1CCCCN2[C@@H](CO)[C@H](c3ccc(C#Cc4ccccc4)cc3)[C@@H]2C1	T cruzi growth-1 97.2 | T cruzi growth-2 inconclusive | T cruzi growth-3 inactive | 3T3 cytotox inactive | 3T3 cytotox 2 62.1
O=C(CC1CC1)N1CC[C@H]2[C@H](CO)Nc3ccc(-c4cccc(F)c4)cc3[C@H]21	none
CN(C)C(=O)c1ccc(-c2ccc3c(c2)[C@@H]2[C@@H](CCN2C(=O)c2ccccc2F)[C@H](CO)N3)cc1	none
CN1c2ccc(-c3cccc(C#N)c3)cc2[C@@H]2[C@@H](CCN2S(=O)(=O)c2ccccc2F)[C@@H]1CO	T cruzi growth-1 91.8 | T cruzi growth-2 108.2 | T cruzi growth-3 inactive | 3T3 cytotox inconclusive | 3T3 cytotox 2 inactive
O=C(c1ccc(F)cc1)N1CCCCN2[C@H](C1)[C@H](c1ccc(/C=C/c3ccccc3)cc1)[C@@H]2CO	T cruzi growth-1 inconclusive | T cruzi growth-2 inconclusive | T cruzi growth-3 inactive | 3T3 cytotox inactive | 3T3 cytotox 2 103.0
Cc1noc(C)c1S(=O)(=O)N(C)C[C@H]1OCCCC[C@H](C)Oc2ccc(NC(=O)Nc3ccc4c(c3)OCO4)cc2C(=O)N([C@H](C)CO)C[C@@H]1C	none
